# Measured values as given in PubChem BioAssay (NCI).
# About 83,000 compounds went through this panel and 20% of them were active in at least one assay; those are over-represented in the sample as a whole.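 Assay: single dose, 48 h. Readout: percent growth (0 = no net growth; negative = cell death). Active: <10.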 A number with no mark means an inactive call. Active and inactive are the calls of the source.
# Legend:
# Assay in all cases: NCI-60 one-dose screen, 48 h (100 = growth as untreated, 0 = no growth, -100 = all killed)
# [1] = test system: NCI-H23 lung; conditions: 10 µM unless noted
# [2] = test system: NCI-H226 lung; conditions: 10 µM unless noted
# [3] = test system: NCI-H322M lung; conditions: 10 µM unless noted
# [4] = test system: HOP-62 NSCLC; conditions: 10 µM unless noted
# [5] = test system: NCI-H460 lung; conditions: 10 µM unless noted
# [6] = test system: HOP-92 NSCLC; conditions: 10 µM
# [7] = test system: NCI-H522 lung; conditions: 10 µM unless noted
# [8] = test system: A549/ATCC NSCLC; conditions: 10 µM unless noted
# [9] = test system: 786-0 renal; conditions: 10 µM unless noted
# [10] = test system: COLO 205 colon; conditions: 10 µM unless noted
# [11] = test system: DU-145 prostate; conditions: 10 µM unless noted
# [12] = test system: K-562 leukemia; conditions: 10 µM unless noted
# [13] = test system: MALME-3M melanoma; conditions: 10 µM unless noted
# [14] = test system: MDA-MB-231 breast; conditions: 10 µM unless noted
# [15] = test system: SF-268 CNS; conditions: 10 µM unless noted
# [16] = test system: SF-295 CNS; conditions: 10 µM unless noted
# [17] = test system: SF-539 CNS; conditions: 10 µM unless noted
# [18] = test system: UACC-257 melanoma; conditions: 10 µM unless noted
Compound,growth [1],growth [2],growth [3],growth [4],growth [5],growth [6],growth [7],growth [8],growth [9],growth [10],growth [11],growth [12],growth [13],growth [14],growth [15],growth [16],growth [17],growth [18]
O=C(NNc1nc2cc(F)ccc2n2c(CN3CC4CNCC4C3)ccc12)c1cnccn1 (stereo not drawn),35.4%,25%,31.8%,24.9%,4.93% (active),50.8%,16.9%,21.5%,16.3%,18.3%,27.5%,15.6%,18.9%,39.5%,22.3%,2.89% (active),15.1%,13.7%
CC(C)C[C@@H]1N[C@@]2(C(=O)Nc3ccccc32)[C@@H](c2ccc(F)cc2)[C@@H]1C(=O)c1ccc(O)cc1,91.6%,92.7%,99.1%,88.9%,101%,74.3%,79.6%,85.1%,93.2%,110%,102%,89.7%,84.3%,82.4%,88.7%,100%,93.3%,112%
COc1ccccc1NC1=C(Cl)C(=O)c2nc(C)ccc2C1=O,-8.37% (active),29.6%,71.1%,74.1%,70.8%,-83.8% (active),-48.5% (active),101%,9.17% (active),111%,-57.3% (active),-21.1% (active),-55.9% (active),-57.3% (active),47.4%,96.6%,1.78% (active),-82.7% (active)
C=CCN(C)S(=O)(=O)/N=C1\NC(=O)NC1=C(Cl)Cl,37.5%,89%,95%,76.5%,45.6%,-23.4% (active),-57% (active),103%,32.2%,-40.8% (active),72.8%,-3.52% (active),-69.4% (active),-25.5% (active),32.2%,102%,-23.6% (active),57.4%
NC(N)=Nc1ccc(Oc2cccc(NC(N)=Nc3ccc(Cl)c(C(F)(F)F)c3)c2)cc1,60.2%,73%,64.6%,60.4%,26.8%,19.2%,39.6%,47.1%,81%,24.3%,75.2%,31.7%,61.8%,61.3%,21.9%,58.3%,49.3%,57%
COc1cc(/C=N/NC(=O)c2cn(C3CC3)c3c(OC)c(N4CC5CCCNC5C4)c(F)cc3c2=O)ccc1O (stereo not drawn),55.4%,87.3%,55.4%,96%,-66.6% (active),79.5%,46.8%,-21.4% (active),-62.2% (active),35.6%,46.5%,-25.5% (active),89.2%,-27.4% (active),82.1%,100%,-9.11% (active),104%
CC(c1ccccc1)N1CSc2nc3ncncc3n2C1 (stereo not drawn),24.1%,48.8%,40.9%,26.9%,51.2%,65.5%,38.2%,72%,29.6%,32.8%,33.3%,20.9%,38.2%,32.7%,28.4%,21.6%,23.5%,44.5%
C=CCn1c(SCC(=O)Nc2ccc(C(=O)/C=C/c3cc(OC)c(OC)c(OC)c3)cc2)nnc1-c1c[nH]c2ccccc12,-11% (active),-4.91% (active),53%,70.5%,3.42% (active),63.7%,35.7%,34.7%,23.1%,73.1%,13.2%,3.04% (active),68.6%,23%,33.1%,68.1%,-16.2% (active),73%
COc1cc2c(cc1OC)C(Sc1ccc(F)cc1)c1c(nc(N)c(C#N)c1N)O2 (stereo not drawn),-83.1% (active),-29.4% (active),-74.8% (active),10.5%,-60.7% (active),-29.4% (active),-37.7% (active),-30% (active),-72.3% (active),-45.3% (active),-93.3% (active),8.27% (active),-75.1% (active),-79% (active),-38.3% (active),-74.8% (active),-90.6% (active),-25% (active)
CCc1ccc(SC2c3ccc(N(CC)CC)cc3Oc3nc(N)c(C#N)c(N)c32)cc1 (stereo not drawn),-85.1% (active),-84.1% (active),-76.6% (active),3.17% (active),-58.3% (active),-44.1% (active),-38.4% (active),-0.807% (active),-89.2% (active),-52.8% (active),-86.3% (active),1.74% (active),-40.8% (active),-83.8% (active),-24.3% (active),-76.2% (active),-94.1% (active),6.57% (active)
O=C(CNc1nc(-c2cccc([N+](=O)[O-])c2)cs1)Nc1cccc([N+](=O)[O-])c1,-29.7% (active),-35.9% (active),58.9%,17.3%,-15.7% (active),-39.4% (active),-36.2% (active),-19% (active),-13.6% (active),-30.8% (active),-6.15% (active),8.33% (active),-70.8% (active),-28.8% (active),-4.97% (active),0.245% (active),-29.6% (active),-13% (active)
CCN(CC)c1ccc2c(c1)Oc1nc(N)c(C#N)c(N)c1C2Sc1ccc(F)cc1 (stereo not drawn),-82.3% (active),-84.8% (active),-84.8% (active),-15% (active),-69.8% (active),-36.7% (active),-48.7% (active),-39.6% (active),-83.8% (active),-58.5% (active),-94.2% (active),2.27% (active),-45.6% (active),-86% (active),-44.7% (active),-91.4% (active),-96.1% (active),-16.9% (active)
Nc1ncc(-c2ccc3ncnc(Nc4cccc(Cl)c4F)c3c2)cn1,72.8%,66.6%,11%,47.5%,62.2%,31.3%,32.2%,51.9%,43.5%,86.4%,48.9%,80.5%,49.3%,55.3%,53.8%,44.9%,68.4%,89.4%
CN1CCN(Cc2ccc(NC(=O)c3cncc(C#Cc4cnc5ccc(OCC(C)(C)O)nn45)c3)cc2C(F)(F)F)CC1,-58.4% (active),-64.1% (active),-22.5% (active),-9.7% (active),-73.9% (active),-18.6% (active),-35.3% (active),-45.3% (active),-62.3% (active),-70% (active),-36.8% (active),8.57% (active),-67.6% (active),-11.1% (active),-50.4% (active),-2.58% (active),-83.1% (active),-16.8% (active)
CC(=O)N1C(=S)NC(=O)C1CC(C)C (stereo not drawn),106%,100%,97.6%,99.8%,106%,98.9%,94.9%,101%,97.6%,110%,110%,106%,102%,103%,102%,102%,102%,104%
C=C(C=O)[C@@H]1CC[C@]2(COC(C)=O)CC[C@]3(C)C(CC[C@@H]4[C@@]5(C)CC[C@H](OC(C)=O)C(C)(C)[C@@H]5CC[C@]43C)[C@@H]12 (stereo partly drawn),-22.4% (active),-55.5% (active),40.5%,80.6%,-23.2% (active),-78.8% (active),-35.5% (active),36.5%,2.99% (active),-8.44% (active),-53% (active),2.89% (active),-64.7% (active),-32.2% (active),6.02% (active),0.392% (active),-50.2% (active),-17.2% (active)
